Measurements from PubChem BioAssay AID1159580 (chemical genetic matrix, 2015).
Out of some 5,500 compounds screened, about 2,000 (36%) were called active. Roughly 18% stayed inconclusive and do not appear here. Cut-off read from the data, not from the text of the source: active = normalized growth mostly below about 0.91 (no sharp cut-off); inconclusive = no clear call, values can overlap the other calls; inactive = mostly above about 0.92. Some of the results follow.

Assay: chemical genetic growth profiling, strain panel (AID 1159580);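 note: tested at 20 µM; growth read once vehicle control cultures reached saturation at 30 °C; 1 = growth at the plate median or of vehicle wells; lower values mean less growth of the strain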
Settings: growth OD

Measured: normalized growth

CN1C[C@H](C(=O)N[C@]2(C)O[C@@]3(O)[C@@H]4CCCN4C(=O)[C@H](Cc4ccccc4)N3C2=O)C[C@@H]2c3cccc4[nH]cc(c34)C[C@H]21
inactive: S. cerevisiae deletion strains, locus YKL009W, strain mrt4, active compounds read low 0.97 | S. cerevisiae deletion strains, locus YKL068W, active compounds read low 0.989 | S. cerevisiae deletion strains, locus YKL085W, strain MDH1 (second series), active compounds read low 0.987 | S. cerevisiae deletion strains, locus YKL085W, strain MDH1, active compounds read low 0.987 | S. cerevisiae deletion strains, locus YKL160W, strain elf1, active compounds read low 0.928 | S. cerevisiae deletion strains, locus YKL190W, strain CNB1, active compounds read low 0.992 | S. cerevisiae deletion strains, locus YKR001C, strain vps1, active compounds read low 1 | S. cerevisiae deletion strains, locus YKR026C, strain gcn3, active compounds read low 0.996 | S. cerevisiae deletion strains, locus YKR091W, strain srl3, active compounds read low 0.983 | S. cerevisiae deletion strains, locus YLL001W, strain dnm1, active compounds read low 0.92 | S. cerevisiae deletion strains, locus YLL026W, active compounds read low 0.988 | S. cerevisiae deletion strains, locus YLL041C, strain sdh2, active compounds read low 0.997 | S. cerevisiae deletion strains, locus YLR027C, strain aat2, active compounds read low 0.992 | S. cerevisiae deletion strains, locus YLR039C, strain RIC1, active compounds read low 1.06 | S. cerevisiae deletion strains, locus YLR058C, strain SHM2, active compounds read low 0.957 | S. cerevisiae deletion strains, locus YLR102C, strain apc9, active compounds read low 0.974 | S. cerevisiae deletion strains, locus YLR113W, strain HOG1, active compounds read low 1.07 | S. cerevisiae deletion strains, locus YLR221C, strain rsa3, active compounds read low 0.997 | S. cerevisiae deletion strains, locus YLR258W, strain gsy2, active compounds read low 1.01 | S. cerevisiae deletion strains, locus YLR262C, strain YPT6 (second series), active compounds read low 0.973 | S. cerevisiae deletion strains, locus YLR262C, strain YPT6, active compounds read low 1.06 | S. cerevisiae deletion strains, locus YLR268W, strain sec22, active compounds read low 0.973 | S. cerevisiae deletion strains, locus YLR320W, strain mms22, active compounds read low 0.969 | S. cerevisiae deletion strains, locus YLR330W, strain CHS5, active compounds read low 0.984 | S. cerevisiae deletion strains, locus YLR342W, strain FKS1 (second series), active compounds read low 0.906 | S. cerevisiae deletion strains, locus YLR342W, strain FKS1, active compounds read low 1.01 | S. cerevisiae deletion strains, locus YLR357W, strain rsc2, active compounds read low 0.957 | S. cerevisiae deletion strains, locus YLR370C, strain arc18, active compounds read low 0.987 | S. cerevisiae deletion strains, locus YLR371W, strain rom2, active compounds read low 0.974 | S. cerevisiae deletion strains, locus YLR384C, strain iki3, active compounds read low 1.01 | S. cerevisiae deletion strains, locus YML016C, strain PPZ1, active compounds read low 0.979 | S. cerevisiae deletion strains, locus YML032C, strain rad52, active compounds read low 0.979 | S. cerevisiae deletion strains, locus YML120C, strain ndi1, active compounds read low 0.95 | S. cerevisiae deletion strains, locus YML124C, strain tub3, active compounds read low 0.982 | S. cerevisiae deletion strains, locus YMR058W, strain fet3, active compounds read low 0.965 | S. cerevisiae deletion strains, locus YMR078C, strain ctf18, active compounds read low 0.963 | S. cerevisiae deletion strains, locus YMR125W, strain sto1, active compounds read low 0.921 | S. cerevisiae deletion strains, locus YMR129W, active compounds read low 0.989 | S. cerevisiae deletion strains, locus YMR205C, strain PFK2, active compounds read low 0.946 | S. cerevisiae deletion strains, locus YMR223W, strain ubp8, active compounds read low 0.941 | S. cerevisiae deletion strains, locus YMR231W, strain pep5, active compounds read low 1.01 | S. cerevisiae deletion strains, locus YMR263W, strain SAP30, active compounds read low 0.959 | S. cerevisiae deletion strains, locus YMR307W, strain GAS1, active compounds read low 0.821 | S. cerevisiae deletion strains, locus YNL067W, strain RPL9B, active compounds read low 0.961 | S. cerevisiae deletion strains, locus YNL071W, strain lat1, active compounds read low 0.994 | S. cerevisiae deletion strains, locus YNL128W, strain TEP1, active compounds read low 0.96 | S. cerevisiae deletion strains, locus YNL153C, strain GIM3, active compounds read low 0.965 | S. cerevisiae deletion strains, locus YNL183C, strain NPR1, active compounds read low 0.98 | S. cerevisiae deletion strains, locus YNL209W, strain ssb2, active compounds read low 0.981 | S. cerevisiae deletion strains, locus YNL233W, strain BNI4, active compounds read low 0.933 | S. cerevisiae deletion strains, locus YNL248C, strain rpa49, active compounds read low 0.933 | S. cerevisiae deletion strains, locus YNL250W, strain rad50, active compounds read low 0.984 | S. cerevisiae deletion strains, locus YNL271C, strain bni1, active compounds read low 0.974 | S. cerevisiae deletion strains, locus YNL298W, strain CLA4, active compounds read low 0.985 | S. cerevisiae deletion strains, locus YNL307C, strain MCK1, active compounds read low 0.967 | S. cerevisiae deletion strains, locus YNL322C, strain KRE1 (second series), active compounds read low 0.989 | S. cerevisiae deletion strains, locus YNL322C, strain KRE1, active compounds read low 0.996 | S. cerevisiae deletion strains, locus YNR049C, strain mso1, active compounds read low 0.983 | S. cerevisiae deletion strains, locus YNR052C, strain pop2, active compounds read low 0.972 | S. cerevisiae deletion strains, locus YOL006C, strain TOP1, active compounds read low 0.79 | S. cerevisiae deletion strains, locus YOL012C, strain htz1 0.956 | S. cerevisiae deletion strains, locus YOL147C, strain pex11, active compounds read low 0.975 | S. cerevisiae deletion strains, locus YOR001W, strain rrp6, active compounds read low 1.05 | S. cerevisiae deletion strains, locus YOR061W, strain CKA2, active compounds read low 0.986 | S. cerevisiae deletion strains, locus YOR069W, strain VPS5, active compounds read low 0.989 | S. cerevisiae deletion strains, locus YOR070C, strain gyp1, active compounds read low 1 | S. cerevisiae deletion strains, locus YOR080W, strain dia2, active compounds read low 0.996 | S. cerevisiae deletion strains, locus YOR083W, strain WHI5, active compounds read low 0.931 | S. cerevisiae deletion strains, locus YOR106W, strain vam3, active compounds read low 0.914 | S. cerevisiae deletion strains, locus YOR136W, strain idh2, active compounds read low 0.977 | S. cerevisiae deletion strains, locus YOR144C, strain elg1, active compounds read low 0.985 | S. cerevisiae deletion strains, locus YOR184W, strain ser1, active compounds read low 0.943 | S. cerevisiae deletion strains, locus YOR231W, strain MKK1, active compounds read low 1.05 | S. cerevisiae deletion strains, locus YOR265W, strain rbl2, active compounds read low 0.994 | S. cerevisiae deletion strains, locus YOR270C, strain vph1, active compounds read low 0.909 | S. cerevisiae deletion strains, locus YOR290C, strain snf2, active compounds read low 0.962 | S. cerevisiae deletion strains, locus YOR316C, strain cot1, active compounds read low 0.971 | S. cerevisiae deletion strains, locus YPL051W, strain arl3, active compounds read low 0.992 | S. cerevisiae deletion strains, locus YPL055C, strain LGE1, active compounds read low 0.91 | S. cerevisiae deletion strains, locus YPL078C, strain atp4, active compounds read low 0.926 | S. cerevisiae deletion strains, locus YPL106C, strain sse1, active compounds read low 0.967 | S. cerevisiae deletion strains, locus YPL240C, strain hsp82, active compounds read low 0.989 | S. cerevisiae deletion strains, locus YPL241C, strain CIN2, active compounds read low 0.993 | S. cerevisiae deletion strains, locus YPL256C, strain CLN2, active compounds read low 1.03 | S. cerevisiae deletion strains, locus YPR119W, strain clb2, active compounds read low 0.967 | S. cerevisiae deletion strains, locus YPR141C, strain kar3, active compounds read low 0.968 | S. cerevisiae deletion strains, locus YPR163C, strain tif3, active compounds read low 0.989 | S. cerevisiae deletion strains, locus YPR167C, strain met16, active compounds read low 0.969 | S. cerevisiae deletion strains, strain wtn01, active compounds read low 0.965 | S. cerevisiae strains, strain wild type, active compounds read low 0.986
active: S. cerevisiae deletion strains, locus YLR418C, strain cdc73, active compounds read low 0.803
